Source: publication PMC4336329 (PLoS ONE, 2015)
The campaign covered roughly 310,000 compounds. About 14,000 (4.5%) showed an effect of 50% or more. The effect is printed as a negative number. Many of the other results were omitted from the sample, so strong results are more common in it than they were.

What follows are compounds tested against human ether-à-go-go-related gene (hERG) potassium channel (human, UniProt Q12809) (assay: primary screen, population patch clamp on CHO cells stably expressing hERG; higher = less effect of the substance).
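Further: peak tail current of the secondary pulse compared with the same well before compound.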

Sequence of human ether-à-go-go-related gene (hERG) potassium channel (Q12809 whole entry, looked up): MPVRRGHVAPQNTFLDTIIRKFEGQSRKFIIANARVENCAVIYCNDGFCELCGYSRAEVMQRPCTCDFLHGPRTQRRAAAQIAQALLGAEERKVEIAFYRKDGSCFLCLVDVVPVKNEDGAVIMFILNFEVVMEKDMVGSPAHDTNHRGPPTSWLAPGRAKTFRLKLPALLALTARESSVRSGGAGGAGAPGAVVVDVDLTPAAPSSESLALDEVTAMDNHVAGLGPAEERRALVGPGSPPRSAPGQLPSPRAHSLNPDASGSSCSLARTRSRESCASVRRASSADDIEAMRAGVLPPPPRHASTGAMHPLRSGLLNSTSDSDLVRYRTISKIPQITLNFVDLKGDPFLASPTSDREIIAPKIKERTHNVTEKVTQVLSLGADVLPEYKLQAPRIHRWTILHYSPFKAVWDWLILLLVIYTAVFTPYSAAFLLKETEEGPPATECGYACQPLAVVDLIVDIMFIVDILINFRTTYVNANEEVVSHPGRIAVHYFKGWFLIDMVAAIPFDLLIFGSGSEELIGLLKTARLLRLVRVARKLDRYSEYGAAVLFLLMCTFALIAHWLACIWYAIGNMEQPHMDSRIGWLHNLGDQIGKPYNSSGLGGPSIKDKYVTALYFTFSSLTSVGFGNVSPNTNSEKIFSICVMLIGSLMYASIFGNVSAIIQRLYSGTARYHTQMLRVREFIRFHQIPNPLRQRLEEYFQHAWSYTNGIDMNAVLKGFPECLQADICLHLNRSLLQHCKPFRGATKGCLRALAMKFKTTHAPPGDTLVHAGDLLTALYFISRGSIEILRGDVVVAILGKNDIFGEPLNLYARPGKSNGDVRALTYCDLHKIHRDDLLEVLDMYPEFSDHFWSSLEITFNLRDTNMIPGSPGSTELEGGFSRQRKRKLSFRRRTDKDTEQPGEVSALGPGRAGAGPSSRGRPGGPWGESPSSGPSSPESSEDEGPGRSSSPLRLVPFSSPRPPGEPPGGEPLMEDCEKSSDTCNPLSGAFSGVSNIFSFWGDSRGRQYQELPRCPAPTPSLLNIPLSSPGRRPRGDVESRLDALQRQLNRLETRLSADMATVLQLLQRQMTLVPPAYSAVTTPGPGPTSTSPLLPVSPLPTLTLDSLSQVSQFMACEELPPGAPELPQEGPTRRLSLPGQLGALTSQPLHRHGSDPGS

| Structure (SMILES) | hERG current change (%, negative = inhibition) at 10uM |
| --- | --- |
| Clc1ccccc1-c1nnc2n1-c1ccccc1SC2 | -3.67% |
| COCCNC(=O)c1cc2c(=O)n3cccc(C)c3nc2n1C | 11.7% |
| COc1cc(CNCCSc2nnnn2C)cc(Br)c1OCc1ccc(F)cc1.Cl | -43.9% |
| Cc1ccc(N2CC(C(=O)Nc3ccc4c(c3)OCO4)CC2=O)cc1 (centres unmarked) | 9.48% |
| Cn1c(=O)n(CCOc2ccc(Cl)cc2Cl)c2ccccc21 | -2.26% |
| Cc1ccccc1/C=N/n1c(-c2ccccn2)n[nH]c1=S | 14.7% |
| O=C(Nc1ccc(-c2nnn(CC(=O)N3CCN(C(=O)c4ccco4)CC3)n2)cc1)c1ccc(F)cc1 | 3.09% |
| Cc1cccc(NC(=O)CSc2nc(=O)n(CCN3CCOCC3)c3c2CCCC3)c1C | -23.6% |
| COCCNc1ccc([N+](=O)[O-])cc1C(=O)Nc1cccc(C)n1 | -62.7% |
| Cc1ccc(S(=O)(=O)Nc2c(NC3CCCCC3)c3ccccc3oc2=O)cc1C | 2.53% |
| COC(=O)Cc1[nH]nc2c1C(c1c[nH]c3ccccc13)C(C#N)=C(N)O2 (centres unmarked) | 17.8% |
| O=C(c1oc(=O)c2ccccc2c1-c1ccccc1)N1CCOCC1 | -24.6% |
| Cc1ccccc1NC(=O)c1oc(=O)c2ccccc2c1-c1ccccc1 | -1.57% |
| CCN(CC(=O)NCc1ccc(Cl)cc1)C(=O)COc1ccc(Cl)cc1Br | -67.7% |
| Cc1cc(Cl)ccc1OC(C)C(=O)Nc1ccc([N+](=O)[O-])cn1 (centres unmarked) | -75.9% |
| Cc1cccc(NS(=O)(=O)c2cccc(C(=O)N3CCN(c4ccccn4)CC3)c2)c1 | -22.7% |
| Cc1cc(C(C)(C)CC(C)(C)C)ccc1OCCOCC[N+](C)(C)Cc1ccccc1.[Cl-] | -80.9% |
| CC(=O)c1cc2c(cc1NC(=O)c1cnc(C)cn1)OCO2 | 4.22% |
| COc1ccc(Cl)cc1Nc1cc(C)nc2ccccc12 | -73% |
| CCN(CC)CC(O)CN(c1ccccc1)S(=O)(=O)c1ccc2ccccc2c1.Cl (centres unmarked) | -80.2% |
| CCCCCCn1c(N2CCCC2)nc2c1c(=O)n(C)c(=O)n2C | -1.96% |
| COc1ccc(C(=O)COC(=O)CCc2ccccc2)cc1 | -11.4% |
| Br.CCCCn1c(=N)n(CCOc2ccc(C)cc2)c2ccccc21 | -73.1% |
| CCOc1ccc(C(=O)Nn2cnnc2)cc1 | 2.29% |

| Structure (SMILES) | hERG current change (%, negative = inhibition) at 10uM |
| --- | --- |
| CN(C)CCn1c2c(c(SCC(=O)Nc3cccc4ccccc34)nc1=O)CCCC2 | -40.4% |
| COc1ccc(OC)c(NC(=O)C2C3CC4OC(=O)C2C4C3)c1 (centres unmarked) | 11.2% |
| COC(=O)c1c(-c2ccc(F)cc2)csc1NC(=O)c1ccco1 | 22.9% |
| CC(=O)n1cc([C@H]2C=C(C(=O)NCc3ccccc3)O[C@@H](OCc3ccc(CO)cc3)C2)c2ccccc21 | 15.6% |
| CCOc1ccc(NCc2cccn2-c2nnc(N3CCC(C(=O)NCCCN4CC(C)CC(C)C4)CC3)s2)cc1 (centres unmarked) | -66.2% |
| C=CCc1ccccc1OCC(O)CN1CCN(c2ccccc2F)CC1.Cl (centres unmarked) | -40.9% |
| CCN(CC)CCOc1ccc2nc(N(C)C)sc2c1.Cl | 11.1% |
| COc1cc(CNn2nnnc2N)ccc1OCc1c(Cl)cccc1Cl | -1.22% |
| CSc1ccccc1NC(=O)N1CCCC(C(=O)c2ccc3c(c2)OCO3)C1 (centres unmarked) | -39.8% |
| COC(=O)C1=C(N)Oc2cc(C)n(CCCn3ccnc3)c(=O)c2C1c1cccc(Cl)c1 (centres unmarked) | -69.7% |
| O=P1(Nc2cccnc2)COc2ccccc2OC1 | 30.6% |
| CN(CCC(=O)Nc1cc(S(=O)(=O)N(C)C)ccc1Cl)CC(=O)Nc1ccc(F)cc1 | -50.1% |
| O=C(Nc1ccccc1)C1(c2ccccc2)CC1(Cl)Cl (centres unmarked) | -18.1% |
| CCOCCCNC(=O)c1ccc(-n2c(=S)[nH]c3ccccc3c2=O)cc1 | 10.8% |
| CCOc1ccc(C(C)=O)cc1CSc1nc(C)cc(C)n1 | -6.21% |
| CN(c1ccccc1)S(=O)(=O)c1cccc(NC(=O)Cc2ccc(Cl)cc2)c1 | 9.43% |
| CC(=O)c1c(C)[nH]c(C(=O)OCC(=O)N2CC(C)OC(C)C2)c1C (centres unmarked) | 20.7% |
| CC1CCCC(C)N1C(=O)C1CC(c2ccc(F)cc2)=NO1 (centres unmarked) | -7.79% |
| CCOc1ccccc1C1CC(=O)Nc2cc(OC)c(OC)cc21 (centres unmarked) | 13.2% |
| CCCOC(=O)c1ccc(NC(=O)c2ccccc2OC)cc1 | 4.44% |
| Cc1cc(N/N=C/c2ccc(O)cc2O)c2ccccc2n1 | 4.97% |
| Cc1ccsc1C(=O)N1CCN(c2ncc(C(F)(F)F)cc2Cl)CC1 | -21% |
| COC(=O)[C@H](Cc1ccccc1)NC(=O)N1CCN(Cc2ccccc2)CC1 | -58.6% |
